From PubChem
Most compounds without a hit are left out; they make up all but 31% or so of the library.
CYP2C9 activ – activators of human CYP2C9. recombinant CYP2C9, luciferin-H conversion, luminescence; hits give high values; factor 1 = untreated enzyme, 0 = blocked. hit rate 1.4% among 96,000. AID 1024. P11712. activation factor at 5 µM;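 active means activation factor of 2 or more for CYP2C9 at a 5 µM dose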;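 further: 0 = sulfaphenazole-blocked wells and 1 = vehicle-only wells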
CYP2C19 activ – cytochrome P450 2C19 (human) activation. recombinant CYP2C19, luciferin-H EGE luminescence; hits give high values; 0 = fully inhibited enzyme, 1 = untreated enzyme. 96,000 tested, under 10 active. P33261. activation factor at 5 µM. AID 1025;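 active means activation factor of at least 2 at 5 µM in the primary screen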;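 further: 0 = wells with 2.5 mM tranylcypromine and 1 = vehicle-only wells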
Target sequence (P33261 whole entry, looked up): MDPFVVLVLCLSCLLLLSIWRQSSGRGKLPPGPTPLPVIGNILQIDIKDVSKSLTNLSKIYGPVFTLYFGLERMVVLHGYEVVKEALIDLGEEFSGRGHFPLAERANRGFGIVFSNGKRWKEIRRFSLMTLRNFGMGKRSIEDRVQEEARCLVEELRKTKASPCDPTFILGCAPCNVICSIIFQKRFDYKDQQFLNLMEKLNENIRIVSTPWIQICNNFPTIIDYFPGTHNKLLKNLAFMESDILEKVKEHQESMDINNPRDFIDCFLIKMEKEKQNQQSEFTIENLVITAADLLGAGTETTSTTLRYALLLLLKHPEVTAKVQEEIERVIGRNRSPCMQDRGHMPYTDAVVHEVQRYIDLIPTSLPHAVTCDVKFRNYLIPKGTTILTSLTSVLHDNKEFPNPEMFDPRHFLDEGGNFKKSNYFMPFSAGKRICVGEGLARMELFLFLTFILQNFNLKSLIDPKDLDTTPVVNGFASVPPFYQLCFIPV
PLAP activator – activates human placental alkaline phosphatase. P05187. purified PLAP enzyme, luminescent substrate read-out; hits give high values. activation fold at 20 µM. hit rate 1.2% among 96,000. AID 696; in the data active means activation fold above about 2
CYP2C9 inhib – inhibitors of human CYP2C9. P11712. CYP2C9 Supersomes, luciferin-H conversion, luminescence. inhibition, % at 5 µM. hit rate 20% among 96,000;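 active means blocking of liver enzyme CYP2C9 beyond about 50% at 5 µM, limit read from the data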
CYP2C19 inhib – human CYP2C19 inhibition; hit rate 21% among 96,000; inhibition, % at 5 µM; P33261; CYP2C19 Supersomes, luciferin-H EGE luminescence, 30 min; AID 778;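 active means CYP2C19 inhibition above a set limit at 5 µM in the primary screen, cut at about 50% in these data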;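 further: plate controls were negative control wells for no effect and 2.5 mM tranylcypromine positive control for full effect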
Numbers without * were called inactive; . = not tested or not shown.

SMILES | CYP2C9 activ | CYP2C19 activ | PLAP activator | CYP2C9 inhib | CYP2C19 inhib
Cc1ccc2nc(C3CCN(CC(=O)Nc4ccc5c(c4)OCCO5)CC3)[nH]c2c1 | 0.2 | 0.2 | . | 78* | 80*
COc1ccc(N(C(=O)Cn2nnc(-c3ccc(Cl)cc3)n2)C(C(=O)NCC2CCCO2)c2ccc(C)cc2)cc1 (stereo not drawn) | 0.9 | 1.1 | 0.9 | 7 | -12
COC(=O)c1sc2ccccc2c1N | 1 | 0.9 | 1.1 | 5 | 14
COc1ccc(Br)cc1C1CC(=O)N2CN(Cc3ccccc3)CSC2=C1C#N (stereo not drawn) | 0.1 | 0.3 | 1.1 | 94* | 70*
CCC(=O)N(CCC1(C(C)C)CCOC(C)(C)C1)Cc1ccco1 (stereo not drawn) | 0.9 | 0.4 | 1.3 | 14 | 59*
COc1cccc(NC(=O)CN2C(=O)COc3ccc(Cl)cc32)c1 | 0.2 | 0.1 | 0.9 | 78* | 92*
Cc1cc(C)c(C)c(S(=O)(=O)Nc2ccc(OCC(=O)O)cc2)c1C | 0.2 | 1.1 | 1 | 76* | -8
O=C(Nc1ccc(F)c(Cl)c1)c1ccc2c(=O)n3c(nc2c1)CCCCC3 | 0.9 | 1 | 0.9 | 8 | 3
O=C(NCc1cccs1)c1csc2c1CCCCC2 | 2.5* | 0.7 | 1.1 | -150 | 31
CCn1c(=O)cc(SCC(=O)N2CCN(C3CCCCC3)CC2)c2ccccc21 | 2.4* | 0.4 | 1.5 | -143 | 65*
CCCN(CCC)C(=O)c1ccc2c(c1)N(Cc1ccccc1)C(=O)CS2=O (stereo not drawn) | 0.1 | 1.1 | 1.3 | 86* | -7
COC(=O)C1C(=O)c2c([nH]c(C(=O)OCC3CCCO3)c2C)CC1C (stereo not drawn) | 0.5 | 0.9 | 1 | 54* | 12
COc1ccc(C2C(=O)N(CCc3ccccc3)CC(=O)N2C2CCCCC2)cc1 (stereo not drawn) | 0.7 | 0.9 | 1.8 | 30 | 14
O=C(O)CC1C(=O)NCCN1CCCc1ccccc1 (stereo not drawn) | 1.1 | 1 | 1 | -6 | -1
N#Cc1ccc(-c2ccc3c(c2)OCO3)nc1SCC(=O)OCc1ccccc1 | 0.1 | 1.2 | 0.9 | 92* | -24
COc1ccc(OCC(=O)c2c(O)c3ccccc3oc2=O)cc1 | 0.2 | 1.1 | 1.2 | 78* | -11
CCc1c(C)nc2ncnn2c1N1CCCC(C(=O)NCCc2ccccc2)C1 (stereo not drawn) | 0.6 | 1 | 1 | 35 | -2
NC(=O)C1(N2CCCCC2)CCN(CC(=O)Nc2ccccc2Sc2ccccc2)CC1 | 0.5 | 0.2 | 1.2 | 50 | 79*
Cc1ccc2cc3cc(C(=O)NCCCN4CCc5ccccc5C4)oc3nc2c1 | 0.9 | 0.4 | 1.4 | 13 | 64*
Cc1oc(C)c2c(=O)ccc3c(c12)OC(N)=C(C#N)C3c1ccccc1Cl (stereo not drawn) | 0.5 | 0.8 | 1 | 53* | 22
O=C(CN(c1ccc(F)cc1)S(=O)(=O)c1ccc2c(c1)OCCO2)NCc1ccncc1 | 0.3 | 0.1 | 1.1 | 73* | 90*
Cc1onc(-c2ccccc2)c1C(=O)Nc1nc2c(s1)CCCC2 | 0.5 | 0.7 | 1.2 | 46 | 28
Cc1ccc(S(=O)(=O)NC2=C(N3CCN(Cc4ccccc4)CC3)C(=O)c3ccccc3C2=O)cc1 | 0.4 | 1.1 | 1.5 | 63* | -5
N#CC1=C(SCc2ccccc2)NC(=O)CC1c1ccco1 (stereo not drawn) | 0.3 | 0.7 | 0.8 | 71* | 28
OCc1nc2ccccc2n1CCCOc1ccc(Br)cc1 | 0.7 | 0.5 | 1.6 | 26 | 49
SMILES | CYP2C9 activ | CYP2C19 activ | PLAP activator | CYP2C9 inhib | CYP2C19 inhib
CCc1nc2ccccc2c(C(=O)O)c1C | 0.6 | 0.5 | 1 | 39 | 48
Cc1ccc(CSc2nnnn2C)cc1 | 0.9 | 0.3 | 0.8 | 12 | 74*
O=C(c1ccco1)N1CCN(C(c2ccccc2)c2nnnn2Cc2cccs2)CC1 (stereo not drawn) | 0.7 | 0.7 | 1.5 | 35 | 32
N#Cc1c(-c2cccs2)cc(C2CC2)nc1SCC(N)=O | 0.9 | 0.4 | 1 | 13 | 59*
CCn1c(SCc2ccc(C(=O)Nc3cc(C)cc(C)c3)cc2)nnc1-c1ccncc1 | 0.6 | 0.6 | 1.3 | 42 | 44
CCN1CCN(C2CCN(C(C)=O)CC2)CC1 | 1.1 | 1.1 | 0.9 | -12 | -7
Cc1cc(C)n(C(=O)c2cccc(S(=O)(=O)N3CCOCC3)c2)n1 | 0.7 | 0.4 | 1 | 34 | 59*
O=C(COc1cccc2ccccc12)N1CCN(c2ccccc2)CC1 | 1.7 | 0 | 1.8 | -72 | 95*
CC(c1nnc(SCC(=O)N2CCc3ccccc32)n1-c1ccc(Cl)cc1)N(C)C (stereo not drawn) | 0.8 | 0.4 | 1.4 | 21 | 61*
N#Cc1c(N)nc2c(c1N)CC(COc1ccccc1)O2 (stereo not drawn) | 1.1 | 1 | 1 | -8 | -3
Cc1cc2c(C)ccc(C)c2nc1SCC(=O)c1cccs1 | 0.5 | 1 | 0.6 | 55* | -2
Cc1ccc(C)c(C(=O)COC(=O)c2ccc(Br)o2)c1 | 1.7 | 0.7 | 0.7 | -71 | 27
O=C(Nc1ccc(Cl)cc1)N(Cc1cccs1)Cc1cccs1 | 0.6 | 0.8 | 0.9 | 38 | 23
Cc1nccc2[nH]c(=O)c(C(=O)NC3CCCCC3C)cc12 (stereo not drawn) | 0.9 | 1 | 0.9 | 8 | 4
COCCn1nnnc1C(c1ccccc1)N1CCN(C)CC1 (stereo not drawn) | 1 | 1 | 1 | -2 | 3
O=S(=O)(c1ccc2ccccc2c1)N(CC(O)CN1CCOCC1)c1ccccc1 (stereo not drawn) | 0.8 | 0.9 | 1.5 | 20 | 11
c1ccc(N(c2ccccc2)c2nc(-n3ccnc3)nc(-n3ccnc3)n2)cc1 | 1 | 0.8 | 0.9 | 3 | 18
Cc1ccc(C)c(NC(=O)CCn2nc(C)cc2C)c1 | 1.2 | 0.9 | 1 | -16 | 11
O=C(NCc1ccccc1)c1cccc(S(=O)(=O)N2CCOCC2)c1 | 1 | 0.6 | 1 | 0 | 36
Cn1nnnc1SCSc1nnnn1C | 0.8 | 1 | 0.9 | 23 | -5
O=C(CCCCCN1C(=O)c2ccccc2C1=O)Nc1ccccc1 | 0.4 | 0.4 | 0.7 | 58* | 64*
CCn1c(=O)n(CC)c2cc(S(=O)(=O)Nc3ccccc3C)c(C)cc21 | 0.2 | 0.3 | 0.9 | 76* | 72*
O=C(OC(C(=O)NC1CCCC1)c1ccccc1F)c1ccco1 (stereo not drawn) | 0.3 | 0.5 | 1.1 | 69* | 48
Cc1cccc(N(CC(=O)NCc2ccco2)C(=O)CCC(=O)Nc2ccccn2)c1 | 0.8 | 0.4 | 1.1 | 23 | 58*
CCCCCCC(=O)N(O)C1CC(=O)N(c2ccc(Br)cc2)C1=O (stereo not drawn) | 0.7 | 0.5 | 1.5 | 32 | 52*
O=S(=O)(NC1c2cccc3cccc(c23)C1N1CCN(CCO)CC1)c1ccccc1 (stereo not drawn) | 0.8 | 0.6 | 1.6 | 24 | 38
Cc1ccc(Cl)cc1NC(=O)CCC(=O)Nc1cc(Cl)ccc1C | 0.9 | 1.2 | 0.2 | 14 | -23
COc1ccccc1OCC(O)CN1C(=O)NC(C)(C)C1=O (stereo not drawn) | 0.6 | 0.5 | 1 | 36 | 50
CC(C)Nc1nc(NC(C)C)nc(C(N)=O)n1 | 0.8 | 0.9 | 1.1 | 24 | 5
CC(=O)Oc1ccc(/C=c2\sc3ncnn3c2=O)cc1 | 1 | 1.1 | 1 | -3 | -5
